Compound activity (PubChem)
EphB4 ephrin blk: blocks human EphB4 binding to ephrin-B2; inhibition, % at 7 µM; AID 720; actives 0.15% (n = 97,000); P54760; EphB4 LBD / TNYL-RAW-Alexa532 peptide, fluorescence polarization;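 active means inhibition above the screen-wide mean inhibition plus 3 SD, cut at about 15% in these data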
PLAP act: activators of human placental alkaline phosphatase. P05187. purified PLAP enzyme, luminescent substrate read-out; active compounds read high. activation fold at 20 µM. actives 1.2% (n = 96,000). AID 696; in the data active means activation fold above about 2
LYP inh 2: LYP (human) phosphatase inhibition. actives 0.21% (n = 96,000). AID 640. recombinant LYP catalytic domain, DiFMUP fluorescence. inhibition, % at 2 µM;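 active means inhibition at 2 µM at or above a set limit, the screen mean plus 3 SD, cut at about 24% in these data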
PTPN22 act: activators of human LYP (PTPN22) phosphatase; AID 697; recombinant LYP, DiFMUP fluorescence; 0 = plate median, 100 = signal doubled; activation, % at 2 µM; Q9Y2R2; actives 0.11% (n = 96,000);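 active means activation at 2 µM above a set limit, the mean plus 5 SD, cut at about 37% in these data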
sEH inh: blocks human soluble epoxide hydrolase activity. P34913. recombinant human sEH enzymatic activity assay. inhibition, % at 2 µM. actives 0.34% (n = 91,000). AID 707; in the data active means inhibition above about 80%
Target sequence (P34913 whole entry, looked up): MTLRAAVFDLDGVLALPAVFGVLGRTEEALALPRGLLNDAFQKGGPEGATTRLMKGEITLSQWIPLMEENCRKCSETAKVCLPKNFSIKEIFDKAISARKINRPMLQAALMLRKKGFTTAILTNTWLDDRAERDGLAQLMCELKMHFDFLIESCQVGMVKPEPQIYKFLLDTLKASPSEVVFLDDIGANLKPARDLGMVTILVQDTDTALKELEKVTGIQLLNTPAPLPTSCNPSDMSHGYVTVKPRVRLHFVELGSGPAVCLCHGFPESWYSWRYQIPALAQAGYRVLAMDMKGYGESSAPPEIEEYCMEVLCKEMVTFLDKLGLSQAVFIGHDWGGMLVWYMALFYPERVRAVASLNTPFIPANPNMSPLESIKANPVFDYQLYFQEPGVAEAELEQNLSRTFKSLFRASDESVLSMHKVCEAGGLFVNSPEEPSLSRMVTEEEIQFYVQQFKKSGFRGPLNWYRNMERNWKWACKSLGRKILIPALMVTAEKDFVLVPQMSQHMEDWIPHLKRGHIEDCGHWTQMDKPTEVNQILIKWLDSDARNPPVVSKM
sEH act: activators of human soluble epoxide hydrolase. activation, % at 2 µM. P34913. actives 0.04% (n = 91,000). purified human sEH enzymatic activity, activator screen; in the data active means activation above about 37%
A number is an active result. Shown are actives, neighbours in structure and some others; about 1.6% of the full set was active somewhere.

Screening CCOC(=O)C(CSCC(=O)c1ccc(Cl)cc1Cl)NC(=O)OC(C)(C)C (stereo unspecified) returned EphB4 ephrin blk inactive, PLAP act 2, LYP inh 2 inactive, PTPN22 act inactive, sEH inh inactive and sEH act inactive.
Screening N#C/C(=C(/O)CSc1nnc(Cc2cccs2)n1C1CCCCC1)c1nc2ccccc2[nH]1 returned PLAP act 2.7.
For COc1ccccc1NC(=O)CNC(=O)c1ccccc1C the results were EphB4 ephrin blk inactive, PLAP act inactive, LYP inh 2 inactive, PTPN22 act inactive, sEH inh inactive and sEH act inactive.
COc1ccc2nc(SCc3nc(N)nc(Nc4ccccc4)n3)[nH]c2c1 was read as EphB4 ephrin blk inactive, PLAP act 2.5, LYP inh 2 inactive, PTPN22 act inactive, sEH inh inactive and sEH act inactive.
Screening Nc1ccc(N2CCOCC2)c(Cl)c1 returned EphB4 ephrin blk inactive, PLAP act inactive, LYP inh 2 inactive, PTPN22 act inactive, sEH inh inactive and sEH act inactive.
For O=C(NCc1ccccc1)C1CCN(C(=O)NCc2ccccc2)CC1 the results were PLAP act inactive.
Screening COc1ccc(N/C(C)=C2/C(=O)C(=O)N(CCO)C2c2ccc([N+](=O)[O-])cc2)cc1 (stereo unspecified) returned EphB4 ephrin blk inactive, PLAP act inactive, LYP inh 2 inactive, PTPN22 act inactive, sEH inh inactive and sEH act inactive.
For CCC(C)(C)n1nnnc1C(c1ccc2ncccc2c1)N1CCN(Cc2ccc3c(c2)OCO3)CC1 (stereo unspecified) the results were EphB4 ephrin blk inactive, PLAP act 2.1, LYP inh 2 inactive, PTPN22 act inactive, sEH inh inactive and sEH act inactive.
For O=C(Nc1cccc(-c2nnn(CC(=O)N3CCc4ccccc4C3)n2)c1)C1CCC1 the results were EphB4 ephrin blk inactive, PLAP act 2.3, LYP inh 2 inactive, PTPN22 act inactive, sEH inh inactive and sEH act inactive.
Screening CCOC(=O)c1c(C)sc(Sc2ccc(Cl)cc2[N+](=O)[O-])c1OC returned EphB4 ephrin blk inactive, PLAP act inactive, LYP inh 2 inactive, PTPN22 act inactive, sEH inh inactive and sEH act inactive.
Screening S=c1[nH]ncn1/N=C/c1ccccc1 returned EphB4 ephrin blk inactive, PLAP act inactive, LYP inh 2 inactive, PTPN22 act inactive, sEH inh inactive and sEH act inactive.
`Cc1ccc2c(c1)nnn2C1CCN(C(=O)NC23CC4CC(CC(C4)C2)C3)CC1` gave EphB4 ephrin blk inactive, PLAP act inactive, LYP inh 2 inactive, PTPN22 act inactive, sEH inh 84.8 and sEH act inactive.
O=C(CCn1[nH]c(=O)c2ccccc2c1=O)N1CCOCC1 was read as EphB4 ephrin blk inactive, PLAP act inactive, LYP inh 2 inactive, PTPN22 act inactive, sEH inh inactive and sEH act inactive.
`CC(=O)NNc1nc2ccccc2s1` gave EphB4 ephrin blk inactive, PLAP act 2.1, LYP inh 2 inactive, PTPN22 act inactive, sEH inh inactive and sEH act inactive.
For CCOc1ccc(N(C(C)C(=O)NCc2ccco2)S(C)(=O)=O)cc1 (stereo unspecified) the results were EphB4 ephrin blk inactive, PLAP act 2, LYP inh 2 inactive, PTPN22 act inactive, sEH inh inactive and sEH act inactive.
CC(=O)NC(c1ccco1)c1ccc2cccnc2c1O (stereo unspecified) was read as EphB4 ephrin blk inactive, PLAP act 2.7, LYP inh 2 inactive, PTPN22 act inactive, sEH inh inactive and sEH act inactive.
Screening CC(NC(=O)c1ccccc1NC(=O)CSc1nnnn1C)c1ccccc1 (stereo unspecified) returned EphB4 ephrin blk inactive, PLAP act inactive, LYP inh 2 inactive, PTPN22 act inactive, sEH inh inactive and sEH act inactive.
Screening Cc1nn(Cc2ccccc2Cl)c(C)c1NC(=O)c1nc2ncccn2n1 returned EphB4 ephrin blk inactive, LYP inh 2 inactive, PTPN22 act inactive, sEH inh inactive and sEH act inactive.
For CCCCOCCCNC(=O)/C=C/c1ccccc1Cl the results were EphB4 ephrin blk inactive, LYP inh 2 inactive, PTPN22 act inactive, sEH inh inactive and sEH act inactive.
Screening CCOC(=O)c1oc2cccc(O)c2c1CN(Cc1ccccc1)C(C)=O returned EphB4 ephrin blk 19.5, PLAP act inactive, LYP inh 2 inactive, PTPN22 act inactive, sEH inh inactive and sEH act inactive.
`CCCCNS(=O)(=O)c1ccc(NS(=O)(=O)c2c(C)cc(C)cc2C)cc1` gave EphB4 ephrin blk inactive, PLAP act inactive, LYP inh 2 28.2, PTPN22 act inactive, sEH inh inactive and sEH act inactive.
`COc1ccccc1N1CCN(C(=O)c2sc3nc(-c4ccc(F)cc4)cn3c2C)CC1` gave PLAP act inactive.
Screening O=C(Cn1cnc2ccccc21)Nc1ccc(C(=O)O)cc1 returned EphB4 ephrin blk inactive, PLAP act inactive, LYP inh 2 32.6, PTPN22 act inactive, sEH inh inactive and sEH act inactive.
`Cc1cc(CN2CCN(CCC#N)CC2)c(O)c(C2(C)CCCCC2)c1` gave EphB4 ephrin blk inactive, PLAP act inactive, LYP inh 2 inactive, PTPN22 act inactive, sEH inh inactive and sEH act inactive.
Screening O=C1C2CC=C(Cl)CC2C(=O)N1c1ncn[nH]1 (stereo unspecified) returned EphB4 ephrin blk inactive, LYP inh 2 inactive, PTPN22 act inactive, sEH inh inactive and sEH act inactive.
Screening COc1cc(OC)cc(C(=O)Nc2ccccc2C(=O)N2CCCC2)c1 returned EphB4 ephrin blk inactive, PLAP act inactive, LYP inh 2 51.5, PTPN22 act inactive, sEH inh inactive and sEH act inactive.
`CC(C)(C)NC(=O)c1ccc2c(c1)N(CC(=O)N1CCN(c3ccc(F)cc3)CC1)C(=O)C(C)(C)O2` gave EphB4 ephrin blk inactive, PLAP act inactive, LYP inh 2 inactive, PTPN22 act inactive, sEH inh inactive and sEH act inactive.
COc1ccc(Cn2nnnc2C(c2cc3ccc(OC)cc3[nH]c2=O)N2CCC(C)CC2)cc1 (stereo unspecified) was read as EphB4 ephrin blk 16.4, PLAP act inactive, LYP inh 2 inactive, PTPN22 act inactive, sEH inh inactive and sEH act inactive.
For CCc1ccc(NC(=O)CNC(=O)c2cn(-c3ccccc3OC)c(=O)c3ccccc23)cc1 the results were EphB4 ephrin blk inactive, PLAP act 2.2, LYP inh 2 inactive, PTPN22 act inactive, sEH inh inactive and sEH act inactive.
`COc1cccc(NC(=O)NC2CCN(Cc3nnnn3Cc3ccc(F)cc3)CC2)c1` gave EphB4 ephrin blk inactive, PLAP act 2.1, LYP inh 2 inactive, PTPN22 act inactive, sEH inh inactive and sEH act inactive.
`CC(=O)N(Cc1ccc2c(c1)OCO2)C1CC(=O)N(CCc2ccccc2)C1=O` (stereo unspecified) gave EphB4 ephrin blk inactive, PLAP act inactive, LYP inh 2 inactive, PTPN22 act inactive, sEH inh inactive and sEH act inactive.
CCc1cc(C(=O)Cc2cnn(-c3ccccc3)c2)c(O)cc1O was read as EphB4 ephrin blk inactive, PLAP act inactive, LYP inh 2 inactive and PTPN22 act inactive.
